ASK1 primary: human ASK1 kinase inhibition, primary screen. hit rate 0.99% among 22,000. inhibition, % at 7.44 µM. AlphaScreen MKK6 phosphorylation by ASK1, luminescence. Q99683; in the data active means inhibition above about 35%;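 further: 0% = median of compound wells and 100% = no enzyme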
Target sequence (Q99683 whole entry, looked up): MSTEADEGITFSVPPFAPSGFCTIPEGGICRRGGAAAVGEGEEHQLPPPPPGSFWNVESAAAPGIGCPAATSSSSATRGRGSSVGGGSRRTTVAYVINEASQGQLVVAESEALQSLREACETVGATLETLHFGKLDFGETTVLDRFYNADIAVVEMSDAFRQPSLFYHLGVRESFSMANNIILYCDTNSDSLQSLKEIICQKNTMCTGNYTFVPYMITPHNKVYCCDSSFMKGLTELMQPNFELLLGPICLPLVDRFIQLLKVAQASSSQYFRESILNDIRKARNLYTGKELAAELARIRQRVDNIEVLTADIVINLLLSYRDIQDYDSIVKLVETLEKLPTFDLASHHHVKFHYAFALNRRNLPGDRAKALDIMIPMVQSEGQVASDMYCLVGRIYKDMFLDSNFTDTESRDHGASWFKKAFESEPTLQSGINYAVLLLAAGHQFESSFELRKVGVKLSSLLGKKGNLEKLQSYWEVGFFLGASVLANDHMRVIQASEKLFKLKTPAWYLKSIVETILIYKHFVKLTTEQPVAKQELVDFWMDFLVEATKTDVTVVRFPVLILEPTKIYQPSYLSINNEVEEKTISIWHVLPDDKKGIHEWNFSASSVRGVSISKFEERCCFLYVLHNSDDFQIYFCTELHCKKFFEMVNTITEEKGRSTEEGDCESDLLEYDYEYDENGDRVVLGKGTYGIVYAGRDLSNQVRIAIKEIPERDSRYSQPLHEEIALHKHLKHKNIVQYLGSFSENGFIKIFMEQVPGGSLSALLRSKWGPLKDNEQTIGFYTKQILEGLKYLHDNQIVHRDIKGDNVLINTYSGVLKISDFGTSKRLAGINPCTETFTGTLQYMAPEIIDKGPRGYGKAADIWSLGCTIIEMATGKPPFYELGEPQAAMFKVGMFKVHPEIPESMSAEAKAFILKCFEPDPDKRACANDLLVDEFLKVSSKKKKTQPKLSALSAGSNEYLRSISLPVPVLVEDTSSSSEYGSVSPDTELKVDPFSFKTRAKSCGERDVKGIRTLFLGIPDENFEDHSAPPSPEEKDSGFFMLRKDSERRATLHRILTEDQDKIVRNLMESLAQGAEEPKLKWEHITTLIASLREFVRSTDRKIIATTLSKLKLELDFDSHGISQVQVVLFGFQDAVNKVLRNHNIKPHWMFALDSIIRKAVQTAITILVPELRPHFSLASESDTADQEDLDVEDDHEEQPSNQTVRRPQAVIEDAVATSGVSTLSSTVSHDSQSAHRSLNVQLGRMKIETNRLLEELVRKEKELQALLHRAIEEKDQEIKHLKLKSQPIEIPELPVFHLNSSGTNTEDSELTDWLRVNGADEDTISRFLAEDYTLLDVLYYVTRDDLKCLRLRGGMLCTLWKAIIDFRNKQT
ULK1 primary: blocks human autophagy kinase ULK1. AlphaScreen Atg13 phosphorylation by ULK1, luminescence. inhibition, % at 5.96 µM. hit rate 1.9% among 30,000. AID 1259251; in the data active means inhibition above about 43%;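 further: 0% = median of compound wells and 100% = no enzyme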
* = called active by the depositor. Compounds with a hit are over-represented: about 2.5% of the library has one in this group of screens.

`Cc1nn(C)c(C)c1-c1cc(NCCN(C(C)C)C(C)C)ncn1` gave ASK1 primary -13.2 and ULK1 primary -8.4.
For Cc1ccc(-c2ncn(-c3ccc(Nc4cc(-c5cnn(C)c5)c(Cl)cn4)cc3)n2)cn1 the results were ASK1 primary -18.3 and ULK1 primary -26.1.
For COc1cc(N2CCOCC2)ccc1Nc1cc(Nc2ccccc2C(=O)N(C)C)c(C(F)(F)F)cn1 the results were ASK1 primary 6.6 and ULK1 primary 74.2*.
For Cc1cnc(CNc2cc(-c3cncc(-c4ccc(Cl)cc4)c3)nc(C)n2)cn1 the results were ULK1 primary -17.3.
`CC(C)n1cnc2c(Nc3ccccc3)nc(Nc3ccncc3)nc21` gave ASK1 primary -10.9 and ULK1 primary 45.9*.
COc1ccc2c(c1)CC(C(=O)Nc1ccc(-c3cn[nH]c3)cc1OCCC(C)C)CO2 (centres undefined) was read as ASK1 primary 31.4 and ULK1 primary 9.0.
Screening Cc1c(-c2cnn(C)c2)ccc2cnc(Nc3ccc(-n4cnc(N5CCOCC5)n4)cc3)nc12 returned ASK1 primary -66.0 and ULK1 primary 59.6*.
CC(C)C[C@H](O)C(=O)N1CCC(Nc2ccc3[nH]ncc3c2)CC1 was read as ASK1 primary -38.4 and ULK1 primary 53.0*.
Screening COc1ccccc1N1C(=O)c2cccc3c(C(=O)O)ccc(c23)C1=O returned ULK1 primary 6.7.
CNC(=O)c1ccccc1Nc1nc(Nc2ccc(N3CCOCC3)c(F)c2)ncc1Cl was read as ASK1 primary -60.5 and ULK1 primary 90.2*.
Screening N#Cc1cc(-c2ccnc(Nc3cccc(NC(=O)N4CCCC4)c3)n2)ccc1N1CCCC1 returned ASK1 primary 12.5 and ULK1 primary 67.2*.
Screening Cc1cc(Nc2ccc(OCCN3CCCCC3)cc2)nc(Nc2ccc(N3CCOCC3)cc2)n1 returned ASK1 primary 10.0 and ULK1 primary 9.0.
CC(=O)Nc1ccc(Nc2nc(Cl)nc3c2ncn3C(C)C)cc1 was read as ASK1 primary -19.4 and ULK1 primary 47.2*.
Screening CNS(=O)(=O)c1ccccc1Nc1cc(Nc2cc(-c3cncnc3)nc(C)n2)ncc1C(F)(F)F returned ASK1 primary 14.2 and ULK1 primary 72.8*.
`N[C@H]1CCC[C@H](C(=O)Nc2ccc3cnccc3c2)C1` gave ASK1 primary -2.0 and ULK1 primary 75.0*.
Screening COc1cc2nc(Nc3nc4ccccc4n3C)nc(Nc3cc(OC)c(OC)c(OC)c3)c2cc1OC returned ASK1 primary 7.7 and ULK1 primary 1.1.
Cc1cnc(Nc2nccc3ccccc23)nc1NCc1ccccc1 was read as ASK1 primary -31.9 and ULK1 primary 0.5.
Screening Cc1cnc(-c2ccc(N3CCOCC3)nc2)nc1Nc1ccccc1 returned ASK1 primary 0.1 and ULK1 primary 43.9*.
Screening CN(C)C(=O)C(=O)c1c[nH]c2ccc(Nc3cc(Nc4ccccn4)c(C(F)(F)F)cn3)cc12 returned ASK1 primary 18.8 and ULK1 primary 45.4*.
Screening CC[C@@H](C(=O)[C@@H](C)[C@@H](O)[C@H](C)[C@@H]1O[C@@H]([C@@H](CC)C(=O)O)CC[C@@H]1C)[C@H]1O[C@]2(C=C[C@@H](O)[C@]3(CC[C@@](C)([C@H]4CC[C@](O)(CC)[C@H](C)O4)O3)O2)[C@H](C)C[C@@H]1C returned ULK1 primary -4.3.
`O=C(Nc1ccc(N2CCOCC2)cc1)c1ccc2nc(Nc3ccc(N4CCOCC4)cc3)sc2c1` gave ASK1 primary 6.0 and ULK1 primary 1.6.
`O=C1c2c(O)ccc(O)c2C(=O)c2c(NCCNCCO)ccc(NCCNCCO)c21` gave ULK1 primary 42.6*.
O=C(Nc1cnn(-c2cccc(C(=O)Nc3ccc(N4CCOCC4)cc3)c2)c1)Nc1ccccc1Cl was read as ASK1 primary 2.0 and ULK1 primary 2.8.
`Cc1cnc(Nc2ccc(-n3cnc(N4CCOCC4)n3)cc2)cc1Nc1ccccc1C(N)=O` gave ASK1 primary -31.4 and ULK1 primary 26.8.
Screening O=C1CCCN1CCn1cnc2c(NC3CC3)nc(NC3CCN(Cc4ccccc4)CC3)nc21 returned ASK1 primary -2.0 and ULK1 primary 0.5.
For CN1CCN(C(=O)c2ccc(-c3nc(NCCc4ccc(O)cc4)c4ncn(Cc5ccc(C(F)(F)F)cc5)c4n3)cc2)CC1 the results were ASK1 primary 4.3 and ULK1 primary -27.5.
`Cc1cc(NCCc2ccc(O)cc2)nc(NC2CCN(Cc3ccccc3)CC2)n1` gave ASK1 primary -0.6 and ULK1 primary 0.4.
Screening CC(C)n1c(-c2ccc(C(N)=O)cc2)nc2c(NCCc3ccc(O)cc3)ncnc21 returned ASK1 primary 5.7 and ULK1 primary -6.9.
`O=C(O)c1ccccc1C(=O)Nc1ccc(S(=O)(=O)N2CCOC3CCCCC32)cc1` (centres undefined) gave ULK1 primary -1.5.
Screening O=C(O)C1CSCN1 (centres undefined) returned ULK1 primary 6.6.
Screening CC(=O)Nc1ccc(Nc2nc(N3CCOCC3)nc3c2ncn3C(C)C)cc1 returned ASK1 primary 2.9 and ULK1 primary 32.2.
C[C@@H](N)C1CCC(C(=O)Nc2ccncc2)CC1 (some centres undefined) was read as ASK1 primary 14.6 and ULK1 primary 63.6*.
Screening COc1ccc(-c2nc(Nc3ccc(NC(C)=O)cc3)c3ncn(C(C)C)c3n2)cn1 returned ASK1 primary 10.4 and ULK1 primary 50.4*.
